A selection: hits, their analogues and other compounds. The true share with any hit is near 6.7%.
T cruzi growth-1: T. cruzi intracellular proliferation inhibitors, primary screen, cell-based, beta-gal Tulahuen parasites, NIH3T3 host, luminescence; T. cruzi beta-gal in NIH3T3, GalScreen luminescence, 90 h; inhibition, % at 8.34 µM; 77,000 tested, 5.9% active; AID 624255, 2012;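 active means mean inhibition above about 93%, with at least 55% of replicates each passing it, limit read from the data, passing the limit was not always enough; inconclusive means only one of those two conditions holds; inactive means neither condition holds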
Pf Dd2 growth: P. falciparum Dd2 growth inhibitors, primary screen, SYBR Green fluorescence, single dose replicates; 72 h; hits give low values; activity change, % at 10 µM; 94,000 tested, 2.3% active; AID 1159554, 2015; in the data active means activity change below about -80%; inconclusive means no clear call, values can overlap the other calls
C diff HTS: C. difficile growth inhibitors, primary screen, HTS | Clostridium difficile clinical isolate growth, OD600, 24 h; hits give low values | growth activity, negative = inhibition, % at 16 µg/mL (by protocol) | 86,000 tested, 0.25% active | AID 1259249, 2017;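 active means mean growth activity at or below -80% and every replicate also at or below -80%; inconclusive means mean at or below -80% but some replicate above -80%; inactive means mean growth activity above -80%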;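 further: 0% = DMSO wells and -100% = levofloxacin 16 µg/mL wells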
T cruzi growth-2: T. cruzi intracellular proliferation inhibitors, confirmation, cell-based, NIH3T3 host, beta-gal parasite, luminescence, cherry-pick. shares compounds with T cruzi growth-1. T. cruzi beta-gal in NIH3T3, GalScreen luminescence, 90 h. inhibition, % at 8.35 µM. 5,600 tested, 72% active. AID 651739, 2012;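 active means mean replicate inhibition above about 95% and at least 55% of replicates individually reaching it, limit read from the data; inconclusive means only one of the two criteria is met; inactive means neither criterion is met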
T cruzi growth-3: inhibitors of intracellular T. cruzi replication, confirmation, NIH3T3 host cells, beta-gal parasites, cherry-pick, set 2; shares compounds with T cruzi growth-1; T. cruzi beta-gal in NIH3T3, GalScreen luminescence, 90 h; inhibition, % at 2.09 µM; 5,600 tested, 21% active; AID 651740, 2012;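 active means mean inhibition above about 95%, with at least 55% of replicates also reaching it, limit read from the data; inconclusive means meets just one of the two conditions; inactive means meets neither condition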;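 further: plate controls were neutral control median for no effect and positive control median for full effect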
3T3 cytotox: cytotoxicity in mouse NIH/3T3 fibroblasts, confirmation, cytotoxicity control for T. cruzi proliferation inhibitor project, cell-based, cherry-pick, single point. shares compounds with T cruzi growth-1. 5,600 tested, 14% active. NIH/3T3 viability, CellTiter-Glo ATP luminescence, 90 h. cytotoxicity (signal decrease), % at 8.35 µM;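 active means mean signal decrease across replicates above about 35% based on untreated-well scatter, with enough replicates individually passing, limit read from the data; inconclusive means no rule stated though some were filed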;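 further: 0% = median of neutral control wells and 100% = median of positive control wells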
NIH3T3 tox 2: NIH/3T3 fibroblast cytotoxicity, confirmation, cytotoxicity control, cell-based, cherry-pick, single point, set 2; shares compounds with T cruzi growth-1; NIH/3T3 viability, CellTiter-Glo ATP luminescence, 90 h; inhibition, % at 24.9 µM; 5,600 tested, 56% active; AID 651744, 2012;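 active means mean loss of cell viability signal at or above a set limit, and enough replicates individually reaching it; inconclusive means meets only the mean limit or only the replicate share; inactive means meets neither condition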;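 further: 0% = median of neutral control wells and 100% = median of positive control wells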
* marks the source's active call; other numbers are inactive results; ? = inconclusive; nt = no result given.

SMILES	T cruzi growth-1	Pf Dd2 growth	C diff HTS	T cruzi growth-2	T cruzi growth-3	3T3 cytotox	NIH3T3 tox 2
C[C@@H]1CN([C@H](C)CO)S(=O)(=O)c2ccc(-c3ccccc3)cc2O[C@H]1CN(C)Cc1cccc(F)c1	118*	-55	40	101*	104*	117*	103*
CC(C)C#Cc1ccc2c(c1)O[C@@H](CN(C)C(=O)Nc1ccccc1)[C@@H](C)CN([C@@H](C)CO)S2(=O)=O	nt	-61	4	nt	nt	nt	nt
C[C@H]1CCCCO[C@H](CN(C)C(=O)Nc2cccc3ccccc23)[C@@H](C)CN([C@@H](C)CO)C(=O)c2cc(NS(=O)(=O)c3ccccc3)ccc2O1	nt	-63	nt	nt	nt	nt	nt
COc1ccccc1-c1ccc2c(c1)O[C@@H](CN(C)C)[C@@H](C)CN([C@H](C)CO)S2(=O)=O	-3	-5	-4	nt	nt	nt	nt
CN1c2ccc(Br)cc2[C@H]2[C@H](CCN2C(=O)Nc2cc(F)ccc2F)[C@H]1CO	?	-5	56	105*	40	11	44*
C[C@H](CO)N1C[C@H](C)[C@@H](CN(C)S(=O)(=O)c2ccccc2F)Oc2cc(-c3ccncc3)ccc2S1(=O)=O	nt	-18	4	nt	nt	nt	nt
CCCNC(=O)N1CC(=O)N2[C@H](C1)[C@@H](c1ccc(-c3cccc(C)c3)cc1)[C@@H]2CO	nt	-10	30	nt	nt	nt	nt
CO[C@H](CN(C)S(=O)(=O)c1cccc(Cl)c1)[C@@H](C)CN([C@H](C)CO)S(=O)(=O)c1cccc(Cl)c1	118*	-15	nt	43	9	23	69*
C[C@H]1CN([C@@H](C)CO)C(=O)c2cccc(NC(=O)Nc3ccc4c(c3)OCO4)c2O[C@@H]1CN(C)Cc1ccc(C(=O)O)cc1	18	0	-2	nt	nt	nt	nt
C[C@H](CO)N1C[C@H](C)[C@H](CN(C)C(=O)Nc2ccccc2)OCc2ccccc2-c2ccccc2C1=O	44	52	nt	nt	nt	nt	nt
C[C@@H]1CCCCO[C@@H](CN(C)Cc2ccc(C(F)(F)F)cc2)[C@@H](C)CN([C@@H](C)CO)C(=O)c2cc(NC(=O)Nc3ccc(F)cc3)ccc2O1	108*	15	nt	98*	107*	-3	9
CCCNC(=O)N1[C@H](C#N)[C@H](c2ccc(-c3cccc(OC)c3)cc2)[C@@H]1CO	99*	?	14	90	112*	-28	40*
C[C@H]1CN([C@@H](C)CO)C(=O)c2cc(NC(=O)CCCCCC(=O)Nc3ccccc3N)ccc2O[C@H]1CN(C)Cc1ccc(Oc2ccccc2)cc1	nt	-75	12	nt	nt	nt	nt
COc1cccc(S(=O)(=O)N2CCCCN3[C@H](CO)[C@@H](c4ccc(C#CC(C)C)cc4)[C@@H]3C2)c1	?	-51	6	99*	83	7	55*
CN(C)CC(=O)N1[C@@H](C#N)[C@H](c2ccc(C#CC3CCCCC3)cc2)[C@@H]1CO	102*	-32	0	98*	38	20	104*
C[C@@H]1CN([C@@H](C)CO)C(=O)c2cc(NC(=O)Nc3ccc(F)cc3)ccc2O[C@@H](C)CCCCO[C@@H]1CN(C)S(=O)(=O)c1cccs1	-51	-71	-3	nt	nt	nt	nt
Cc1noc(C)c1NC(=O)N(C)C[C@@H]1Oc2ccc(NC(=O)Nc3ccc4c(c3)OCO4)cc2C(=O)N([C@@H](C)CO)C[C@H]1C	5	17	-1	nt	nt	nt	nt
C[C@@H]1CCCCO[C@@H](CN(C)CC2CCCCC2)[C@H](C)CN([C@H](C)CO)C(=O)c2cc(NS(=O)(=O)c3ccc(F)cc3)ccc2O1	85	-51	20	nt	nt	nt	nt
COc1ccc2c3c([nH]c2c1)[C@H](CO)N(C(=O)CN(C)C)CC31CN(CC2CCCC2)C1	nt	-77	1	nt	nt	nt	nt
C[C@H]1CCCCO[C@H](CN(C)S(=O)(=O)c2ccccc2)[C@@H](C)CN([C@@H](C)CO)C(=O)c2cc(NC(=O)CCCN(C)C)ccc2O1	0	-51	0	nt	nt	nt	nt
C[C@H](CO)N1C[C@H](C)[C@H](CN(C)Cc2ccc(C(F)(F)F)cc2)Oc2ccc(NC(=O)C3CC3)cc2CC1=O	10	11	5	nt	nt	nt	nt
N#C[C@@H]1[C@@H](c2ccc(-c3ccc(F)cc3)cc2)[C@H](CO)N1c1nc(-c2ccccc2)cs1	103*	4	6	107*	71	11	25
CCCC#Cc1ccc([C@H]2[C@@H](CO)N(C(=O)C3CCCC3)[C@H]2C#N)cc1	105*	25	0	116*	11	-4	28*
C[C@H](CO)N1C[C@H](C)[C@@H](CN(C)C(=O)CCCN(C)C)OCCCC[C@H](C)Oc2ccc(NC(=O)Nc3ccc(F)cc3)cc2C1=O	8	18	-2	nt	nt	nt	nt
C[C@@H]1CN([C@H](C)CO)C(=O)CCCn2nncc2CO[C@@H]1CN(C)Cc1ccc(O)cc1	-23	-26	nt	nt	nt	nt	nt
SMILES	T cruzi growth-1	Pf Dd2 growth	C diff HTS	T cruzi growth-2	T cruzi growth-3	3T3 cytotox	NIH3T3 tox 2
COc1ccc(CN(C)C[C@@H]2OCCCC[C@@H](C)Oc3ccc(NS(=O)(=O)c4c(C)noc4C)cc3C(=O)N([C@@H](C)CO)C[C@@H]2C)cc1	nt	-50	-7	nt	nt	nt	nt
C[C@@H]1CN([C@H](C)CO)S(=O)(=O)c2ccc(-c3cncnc3)cc2O[C@@H]1CN(C)C(=O)Cc1ccccc1	nt	-4	1	nt	nt	nt	nt
O=C(C[C@H]1CC[C@@H]2[C@H](COC[C@@H](O)CN2Cc2cccc(C(F)(F)F)c2)O1)NCCc1ccccc1	62	-10	nt	nt	nt	nt	nt
COc1ccc(-c2ccc([C@@H]3[C@@H](CO)N(C(=O)NC4CCCC4)[C@H]3C#N)cc2)cc1	?	-34	8	30	-5	-2	-12
CCNC(=O)[C@H]1[C@H](CO)[C@H]2Cn3c(ccc(C4=CCCC4)c3=O)[C@@H]1N2Cc1ccncc1	83	10	1	nt	nt	nt	nt
C[C@@H]1CN([C@@H](C)CO)S(=O)(=O)c2ccc(C#CC(C)(C)O)cc2O[C@@H]1CN(C)Cc1ccc(-c2ccccc2)cc1	121*	-6	7	93	115*	5	103*
COc1ccc(NC(=O)N(C)C[C@@H]2Oc3ccc(NS(=O)(=O)c4ccc(Cl)cc4)cc3CC(=O)N([C@H](C)CO)C[C@@H]2C)cc1	10	-4	-10	nt	nt	nt	nt
C[C@H]1CCCCO[C@@H](CN(C)S(=O)(=O)c2ccc(F)cc2)[C@@H](C)CN([C@@H](C)CO)C(=O)c2cc(NS(=O)(=O)c3ccc(Cl)cc3)ccc2O1	100*	-69	-5	104*	?	-10	-6
C[C@@H]1CCCCO[C@@H](CN(C)S(=O)(=O)c2cccs2)[C@@H](C)CN([C@H](C)CO)C(=O)c2cc(NC(=O)Cc3ccccc3)ccc2O1	-148	-54	5	nt	nt	nt	nt
CC(C)NC(=O)N1[C@H](CO)[C@H](c2ccccc2)[C@@H]1CNCc1ccccc1	nt	-54	1	nt	nt	nt	nt
C[C@@H]1CN([C@H](C)CO)C(=O)Cc2cc(NC(=O)CCC(F)(F)F)ccc2O[C@H]1CN(C)Cc1ccc(C(=O)O)cc1	8	11	1	nt	nt	nt	nt

Source: PubChem
